Results on one compound are retold here after PubChem BioAssay AID2284092 (EPA ToxCast).

SMILES strings stand for the structures. Calls of active or inactive are those of the source. Rule for the calls: active = hit-call score of the fitted dose curve at least 0.9, where 1 is the maximum; inactive = score below 0.9.

Glycogen synthase kinase-3 beta (Homo sapiens), sequence (P49841 whole entry, looked up): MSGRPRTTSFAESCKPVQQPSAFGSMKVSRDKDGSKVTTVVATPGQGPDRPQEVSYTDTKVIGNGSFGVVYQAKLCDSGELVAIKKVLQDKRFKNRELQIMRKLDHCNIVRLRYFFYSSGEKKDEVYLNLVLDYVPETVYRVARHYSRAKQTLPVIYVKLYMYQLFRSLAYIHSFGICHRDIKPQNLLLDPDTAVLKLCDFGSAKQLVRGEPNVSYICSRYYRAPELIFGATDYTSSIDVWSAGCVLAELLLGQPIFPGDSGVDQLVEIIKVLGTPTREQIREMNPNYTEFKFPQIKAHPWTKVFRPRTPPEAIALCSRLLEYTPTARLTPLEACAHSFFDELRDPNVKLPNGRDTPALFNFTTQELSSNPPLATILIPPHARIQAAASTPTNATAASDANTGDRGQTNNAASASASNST

For the experiment, the target named is Glycogen synthase kinase-3 beta (Homo sapiens) (UniProt P49841). The experiment in a line: ERF_FR_ENZ_hGSK3b: Eurofins (ERF) Enzymatic Radiometric [Km ATP] KinaseProfiler LeadHunter Assay for human GSK3beta (GSK3B) CMGC Kinase. As for the experimental part:
ERF_FR_ENZ_hGSK3b is a biochemical, single-readout assay that uses extracted gene-proteins in a cell-free assay. Measurements were taken 1.5 hour after chemical dosing in a 96-well plate. See GSK3beta Human CMGC Kinase Enzymatic LANCE Assay [Km ATP], Cerep.ERF_FR_ENZ_hGSK3b is an assay component calculated from the ERF_FR_ENZ_hGSK3b assay. It is designed to measure enzyme activity using a type of enzyme reporter as detected by fluorescence intensity with LANCE technology.Data from the assay component ERF_FR_ENZ_hGSK3b was analyzed at the assay endpoint, ERF_FR_ENZ_hGSK3b, in the positive analysis fitting direction relative to DMSO as the negative control and baseline of activity. Using a type of enzyme reporter, loss-of-signal activity can be used to understand changes in enzymatic activity as they relate to gene GSK3B. To generalize the intended target to other relatable targets, this assay endpoint is annotated to the kinase intended target family, where the subfamily is serine/threonine kinase.
GSK3b (h) is incubated with 8 mM MOPS pH 7.0, 0.2 mM EDTA, 20 uM […](p) EDEEE (phospho GS2 peptide), 10 mM MgAcetate and [gamma-33P]-ATP (specific activity and concentration as required). The reaction is initiated by the addition of the Mg/ATP mix. After incubation for 40 minutes at room temperature, the reaction is stopped by the addition of phosphoric acid to a concentration of 0.5%. […]
Take `O=C(/C=C/c1ccc(O)cc1)CC(=O)/C=C/c1ccc(O)cc1`: the AC50 is 2.14 µM (active).

As usually defined, the AC50 is the concentration giving half of the maximal activity seen.
